Data reported in PubChem BioAssay (EPA / NIEHS).
Values joined by “and” are separate entries in the source; they are usually repeats but may differ in a detail not shown here. Equal entries are not always repeated. Inconclusive results are not listed. The source holds several records for some structures; these can differ, active in one and inactive in another. Active and inactive are the calls of the source. Rule for the calls, unless noted: active = hit-call score of the fitted dose curve at least 0.9, where 1 is the maximum; inactive = score below 0.9.

Key:
[1] = CCTE_Shafer_MEA_acute_burst_percentage_mean: CCTE's Neural Acute Assay for Percentage of Spikes in a Burst, Shafer Lab (AID 2284017);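 for AC50: curve fitted for loss of signal so potency reflects decreased burst percentage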
In short: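 Well-level mean burst percentage from a 40-min recording after compound (0.03-40 uM) expressed as percent change from a 40-min baseline at 37C. Cultures: primary rat cortical neurons on MEA, dosed on DIV 13 or 15; fitted downward relative to DMSO.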

[2] = CCTE_Shafer_MEA_acute_burst_percentage_std: CCTE's Neural Acute Assay for Standard Deviation of Burst Percentage, Shafer Lab (AID 2284018);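 note: fitted in the negative direction so actives lower burst percentage SD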
In short: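 Value is percent change from baseline in the across-electrode SD of spikes-in-bursts percentage, wells with >/= 10 active electrodes. Acute 40-min exposure to 0.03-40 uM on DIV 13 or 15 rat cortical cultures, recorded at 37 C after 40-min baseline.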

[3] = CCTE_Shafer_MEA_acute_per_network_burst_spike_number_std: CCTE's Neural Acute Assay for Standard Deviation of Number of Spikes in a Network Burst, Shafer Lab (AID 2284020);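 note: fitted for decrease in spike-number SD versus DMSO so actives lower it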
In short: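 Spontaneous network activity of primary rat cortical neurons is recorded extracellularly before and after a 40-min compound exposure (0.03-40 uM) at 37 C. The endpoint is the well's percent change in burst spike-number SD.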

[4] = CCTE_Shafer_MEA_acute_per_network_burst_electrodes_number_mean: CCTE's Neural Acute Assay for Mean Number of Electrodes in a Network Burst, Shafer Lab (AID 2284021);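 note: curves fitted for decreases only so hits reduce electrodes per burst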
In short: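 Percent change from baseline in average electrode count per network burst, rat cortical cultures on 48-well MEAs; 40-min recordings each side of exposure, DIV 13 or 15; threshold 8x rms noise; DMSO as negative control.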

[5] = CCTE_Shafer_MEA_acute_network_burst_percentage: CCTE's Neural Acute Assay for Percentage of Network Bursts, Shafer Lab (AID 2284022);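 note: curves fitted for loss so actives lower network burst percentage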
In short: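 On DIV 13 or 15, at least three wells of rat cortical neurons per compound are dosed at 0.03-40 uM. Spontaneous firing is detected at 8x rms noise for 40 min before and after dosing at 37 C. The percent change in network-burst spike share is reported.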

[6] = CCTE_Shafer_MEA_acute_cross_correlation_area: CCTE's Neural Acute Assay for Area of Cross Correlation, Shafer Lab (AID 2284024);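 note: area under pooled inter-electrode spike cross-correlation near zero lag as percent change from own baseline; curves fitted for loss of cross-correlation area so actives lower synchrony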
In short: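 Extracellular recordings from cultured rat cortical neurons measure network synchrony as cross-correlation area; each well's post-compound value (0.03-40 uM, 40 min) is compared with its own 40 min baseline to give percent change.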

[7] = CCTE_Shafer_MEA_acute_cross_correlation_HWHM: CCTE's Neural Acute Assay for Cross Correlation at Half Width at Half Maximum, Shafer Lab (AID 2284026);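 note: percent change per well from pre-dose baseline in spike cross-correlogram half width; hits are a decrease in cross-correlogram half width relative to DMSO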
In short: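 Percent change in cross-correlogram half width at half maximum, narrower meaning more synchrony, was derived per well from paired 40-min recordings before and during exposure to 0.03-40 uM compound in rat cortical cultures at 37 C.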

[8] = CCTE_Shafer_MEA_acute_synchrony_index: CCTE's Neural Acute Assay for Synchrony, Shafer Lab (AID 2284027);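 note: network synchrony index of spontaneous spiking in primary rat cortical neurons on MEAs; fitted for loss of signal so actives lower synchrony relative to DMSO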
In short: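 Spontaneous firing of mature rat cortical networks is captured extracellularly on microelectrode arrays at 37 C, with wells needing ≥10 active electrodes. Each compound (0.03-40 uM) is judged by the change in synchrony index from baseline over 40 min.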

[9] = CCTE_Shafer_MEA_dev_per_burst_spike_percent: CCTE's Neural Network Formation Assay for Percent of Spikes in a Burst, Shafer Lab (AID 2284032);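 for AC50: fitted as a decrease in burst spike percentage below DMSO baseline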
In short: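 Rat primary cortical neurons on 16-electrode MEA wells, dosed from plating day 0 for 12 days with renewal on DIV 5 and 9; spikes-in-bursts percentage averaged over bursting electrodes, collapsed as AUC across days 5, 7, 9, 12; loss direction versus DMSO.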

[10] = target: Estrogen receptor (Homo sapiens) (UniProt P03372); experiment: CCTE_Deisenroth_AIME_384WELL_LUC_Inactive: CCTE's 384-well Estrogen Receptor Transactivation Assay without AIME metabolic competence (ERTA luciferase; metabolism negative), Deisenroth Lab (AID 2284038; active = hit-call score of the fitted dose curve at least 0.9, where 1 is the maximum;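 note: VM7Luc4E2 breast cells given medium preincubated 2 h with S9-free microspheres; hits raise estrogen receptor luciferase signal so potencies reflect agonists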)
In short: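 Chemicals (10-point series, 0.002 - 200 uM) were incubated 2 hours with alginate-water microsphere lids lacking S9, then the conditioned medium was transferred to VM7Luc4E2 breast cells for 24 hour. Luciferase induction was read by bioluminescence, fitted upward relative to 17beta-estradiol.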

[11] = CCTE_Shafer_MEA_dev_active_electrodes_number: CCTE's Neural Network Formation Assay for Number of Active Electrodes, Shafer Lab (AID 2284040; active = hit-call score of the fitted dose curve at least 0.9, where 1 is the maximum;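 for AC50: potency for loss of active electrodes versus DMSO so lower counts are hits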)
In short: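 Rat cortical primary cultures, 1.5 x 10^5 cells/well, PEI-coated MEA, laminin drop. Continuous exposure DIV 0–12; full media/compound change DIV 5, 9. Readout: electrodes with mean firing ≥5 spikes/min; AUC across days; loss vs DMSO.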

[12] = target: Estrogen receptor (Homo sapiens) (UniProt P03372); experiment: CCTE_Deisenroth_AIME_384WELL_LUC_Shift: CCTE's 384-well Estrogen Receptor Transactivation Assay with AIME metabolic competence data shift (ERTA luciferase; difference in metabolism positive and negative), Deisenroth Lab (AID 2284041);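 note: shift is response with S9 minus without S9 so positive means metabolism raised ER signal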
In short: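 Test chemicals (0.002–200 uM, 10-point) were pre-incubated 2 h with alginate microspheres containing phenobarbital/beta-naphthoflavone-induced male Sprague Dawley rat liver S9 or water, then medium was transferred to VM7Luc4E2 cells for 24 h luciferase readout; shift = S9-positive minus S9-negative normalized response.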

[13] = CCTE_Shafer_MEA_dev_burst_rate: CCTE's Neural Network Formation Assay for Burst Rate, Shafer Lab (AID 2284042);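 for AC50: potency for loss of burst rate below DMSO control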
In short: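 Exposure ran continuously over 12 days of network development in rat cortical cultures, with compound refreshed during full media changes on DIV 5 and 9. Single-electrode bursts per recording time, well-mean over active electrodes, trapezoidal AUC across days 5–12, fitted downward relative to DMSO.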

[14] = target: Estrogen receptor (Homo sapiens) (UniProt P03372); experiment: CCTE_Deisenroth_AIME_96WELL_LUC_Active: CCTE's 96-well Estrogen Receptor Transactivation Assay with AIME metabolic competence (ERTA luciferase; metabolism positive), Deisenroth Lab (AID 2284023; active = hit-call score of the fitted dose curve at least 0.9, where 1 is the maximum)
In short: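 Chemicals pre-incubated 2 h with alginate-immobilized phenobarbital/beta-naphthoflavone-induced male Sprague Dawley rat liver S9, then medium transferred to VM7Luc4E2 cells for 24 h luciferase read-out. 10-point series 0.002 - 200 uM; fitted relative to 17beta-estradiol.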

[15] = target: Estrogen receptor (Homo sapiens) (UniProt P03372); experiment: CCTE_Deisenroth_AIME_96WELL_LUC_Inactive: CCTE's 96-well Estrogen Receptor Transactivation Assay without AIME metabolic competence (ERTA luciferase; metabolism negative), Deisenroth Lab (AID 2284025; active = hit-call score of the fitted dose curve at least 0.9, where 1 is the maximum)
In short: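 VM7Luc4E2 breast cells, luciferase read 24 h after dosing with medium pre-incubated 2 h on alginate-water lids (metabolism negative). 10-point series 0.002–200 uM, single technical replicate, n≥4; fit relative to 17beta-estradiol.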

[16] = CCTE_Deisenroth_AIME_384WELL_CTox_Active: Cytotoxicity Assessment (CTOX) in CCTE's 384-well Estrogen Receptor Transactivation Assay with AIME metabolic competence (metabolism positive), Deisenroth Lab (AID 2284037; active = hit-call score of the fitted dose curve at least 0.9, where 1 is the maximum;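 note: chemicals first conditioned 2 h by alginate-bound induced rat liver S9 before cells; activity means signal loss indicating cell death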)
In short: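 Cytotoxicity in VM7Luc4E2 breast cells, 24 hour, measured as protease-substrate fluorescence loss, after 2-hour metabolic conditioning with induced rat hepatic S9 in alginate microspheres. Concentrations 0.002 - 200 uM, 10 points, bidirectional fitting.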

[17] = target: Estrogen receptor (Homo sapiens) (UniProt P03372); experiment: CCTE_Deisenroth_AIME_384WELL_LUC_Active: CCTE's 384-well Estrogen Receptor Transactivation Assay with AIME metabolic competence (ERTA luciferase; metabolism positive), Deisenroth Lab (AID 2284030; active = hit-call score of the fitted dose curve at least 0.9, where 1 is the maximum)
In short: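 Estrogenic luciferase signal in VM7Luc4E2 cells is measured at 24 hour, after chemicals have been preconditioned 2 hours with PB/BNF-induced rat hepatic S9 in alginate. Gain of signal is fitted relative to 17beta-estradiol, across 0.002 - 200 uM.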

[18] = CCTE_Deisenroth_AIME_384WELL_CTox_Inactive: Cytotoxicity Assessment (CTOX) in CCTE's 384-well Estrogen Receptor Transactivation Assay without AIME metabolic competence (metabolism negative), Deisenroth Lab (AID 2284039; active = hit-call score of the fitted dose curve at least 0.9, where 1 is the maximum;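 note: cell viability via live-cell protease substrate cleaved to fluorescent probe; cells exposed 24 h to medium preincubated 2 h with alginate-water beads without S9; loss of fluorescence signal means loss of viability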)
In short: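 Fluorescent protease-substrate viability readout after 24 h exposure of VM7Luc4E2 cells to conditioned medium. Chemicals (0.002–200 uM) first sat 2 h over alginate-water beads, no S9. Data fitted bidirectionally, loss of signal meaning viability loss.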

Measured: AC50

Chain of Estrogen receptor (Homo sapiens) (P03372 whole entry, looked up): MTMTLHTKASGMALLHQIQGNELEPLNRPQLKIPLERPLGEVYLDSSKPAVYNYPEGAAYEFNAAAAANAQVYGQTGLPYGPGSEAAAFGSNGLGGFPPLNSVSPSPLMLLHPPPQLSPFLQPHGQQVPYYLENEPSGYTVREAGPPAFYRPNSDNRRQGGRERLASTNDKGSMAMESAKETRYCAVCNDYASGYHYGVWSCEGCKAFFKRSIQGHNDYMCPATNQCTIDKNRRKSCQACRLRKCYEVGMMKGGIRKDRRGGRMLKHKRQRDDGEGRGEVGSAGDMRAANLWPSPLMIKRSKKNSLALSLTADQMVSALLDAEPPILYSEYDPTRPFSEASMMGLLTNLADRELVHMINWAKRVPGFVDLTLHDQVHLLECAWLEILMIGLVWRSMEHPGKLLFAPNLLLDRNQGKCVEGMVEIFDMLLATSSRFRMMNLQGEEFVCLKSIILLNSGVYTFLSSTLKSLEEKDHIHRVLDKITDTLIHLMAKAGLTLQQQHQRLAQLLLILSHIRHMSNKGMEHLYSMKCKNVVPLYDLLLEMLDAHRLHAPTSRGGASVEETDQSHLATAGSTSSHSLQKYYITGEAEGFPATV

C=CCC1=C(C)C(OC(=O)C2C(C=C(C)C)C2(C)C)CC1=O (stereo not drawn)
active: [1] 6.49 µM and 2.93 µM | [3] 0.727 µM | [5] 7.43 µM and 1.34 µM | [7] 2.38 µM | [8] 5.52 µM and 2.93 µM | [9] 14.8 µM | [11] 10 µM and 14.8 µM
inactive: [2] | [3] | [4] | [6] | [7] | [9] | [10] | [12] | [13]

CCNc1nc(Cl)nc(NC(C)C)n1
inactive: [2] | [3] | [4] | [5] | [14] | [6] | [15] | [9] | [16] | [10] | [11] | [12] | [13]
active: [1] 13.9 µM | [7] 11.8 µM | [8] 20 µM

N#CC(CCc1ccc(Cl)cc1)(Cn1cncn1)c1ccccc1 (stereo not drawn)
inactive: [1] | [2] | [3] | [4] | [5] | [6] | [7] | [8]

CS/C(C)=N/OC(=O)N(C)SN(C)C(=O)O/N=C(\C)SC
active: [1] 25.5 µM | [3] 25.3 µM | [4] 20 µM | [8] 27.8 µM
inactive: [2] | [5] | [6] | [7]

CCOP(=S)(OCC)SCn1c(=O)oc2cc(Cl)ccc21
active: [1] 32.3 µM | [4] 20 µM | [5] 29 µM | [8] 29.3 µM
inactive: [2] | [3] | [6] | [7]

CCCC1COC(Cn2cncn2)(c2ccc(Cl)cc2Cl)O1 (stereo not drawn)
inactive: [2] | [6]
active: [1] 14.6 µM | [3] 12.6 µM | [4] 15.2 µM | [5] 20 µM | [7] 25.8 µM | [8] 17.5 µM

CCCN(CCC)c1c([N+](=O)[O-])cc(S(N)(=O)=O)cc1[N+](=O)[O-]
inactive: [2] | [3] | [4] | [5] | [6]
active: [1] 5 µM | [7] 10.5 µM | [8] 5 µM

CC(Oc1ccc(Cl)cc1Cl)C(=O)O (stereo not drawn)
inactive: [1] | [2] | [3] | [4] | [5] | [6] | [7] | [8] | [17] | [10] | [12]

CCON=C(CC)C1=C(O)CC(c2c(C)cc(C)cc2C)CC1=O (stereo not drawn)
inactive: [17] | [16] | [12]

CCOC(=O)CC(SP(=S)(OC)OC)C(=O)OCC (stereo not drawn)
active: [9] 20.9 µM and 15 µM | [11] 17.1 µM and 6.38 µM | [13] 22.7 µM and 2.98 µM

O=C(O)COc1nc(Cl)c(Cl)cc1Cl
inactive: [17] | [10] | [12]

N#Cc1nn(-c2c(Cl)cc(C(F)(F)F)cc2Cl)c(N)c1S(=O)C(F)(F)F (stereo not drawn)
active: [1] 33.4 µM and 24.2 µM | [2] 36.5 µM and 3.5 µM | [4] 1.36 µM and 1.28 µM | [7] 13.3 µM and 24.6 µM | [8] 33.4 µM and 23.4 µM
inactive: [3] | [5] | [6] | [9] | [11] | [13]

CO/C=C(/C(=O)OC)c1ccccc1Oc1cc(Oc2ccccc2C#N)ncn1
inactive: [2] | [3] | [6] | [7]
active: [1] 10.2 µM | [4] 7.21 µM | [5] 11.1 µM | [8] 10.7 µM | [9] 1.64 µM and 1.26 µM | [11] 1.52 µM and 1.07 µM | [13] 1.14 µM and 1.39 µM

Cc1ccc(-c2c(Cl)nc(C#N)n2S(=O)(=O)N(C)C)cc1
active: [9] 18.3 µM | [11] 39 µM | [13] 15.2 µM
inactive: [1] | [2] | [3] | [4] | [5] | [6] | [7] | [8]

C=CCC1=C(C)[C@@H](OC(=O)[C@@H]2[C@@H](C=C(C)C)C2(C)C)CC1=O
active: [1] 36.5 µM | [4] 10.8 µM | [5] 31 µM | [7] 36.2 µM | [8] 27.2 µM | [11] 6.82 µM
inactive: [2] | [3] | [6] | [9] | [13]

CCOc1cc(Oc2ccc(C(F)(F)F)cc2Cl)ccc1[N+](=O)[O-]
active: [9] 12.8 µM | [11] 4.91 µM | [13] 9.62 µM
inactive: [16] | [18] | [12]

N#Cc1cc(Br)c(O)c(Br)c1
inactive: [16] | [18] | [12]

COc1cnc(OC)n2nc(NS(=O)(=O)c3c(OCC(F)F)cccc3C(F)(F)F)nc12
active: [17] 21.2 µM | [10] 13.7 µM | [12] 28 µM
inactive: [16] | [18]

CC1=C(C(=O)Nc2ccccc2)SCCO1
inactive: [17] | [10] | [12]
